Compound activity: PubChem BioAssay, National Center for Advancing Translational Sciences (NCATS)
p53 reactivator = qHTS assay for re-activators of p53 using a Luc reporter. H1299 p53-A138V BP100-luciferase reporter, luminescence, 24 h. Potency, µM (doses to about 92.2 µM), inactives show top-dose activity change, positive = activation, most hits filed as activators. 320,000 compounds, 0.063% hits. AID 504706, 2011; also: potency is read from the fitted curve at half-maximal effect; % of control where 0% means no effect; nearly all actives have a fitted effect of over 45% in size
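p53-null H1299 cells stably carrying temperature-sensitive p53-A138V and a BP100-luciferase reporter were pinned with compounds (4-point, 1:5 series) and held 24 hrs at 37 deg C. Luminescence was read 10 min after detection reagent.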
gsp antagonist = qHTS for Antagonists of gsp, the Etiologic Mutation Responsible for Fibrous Dysplasia/McCune-Albright Syndrome: qHTS | 340,000 compounds, 0.4% hits | gsp-mutant cells, cAMP HTRF, 30 min | Potency, µM (top dose mostly 76.9 µM), for the others: top-dose activity change, negative = inhibition, actives largely listed as inhibitors; calls by dose curve; cell line not stated here;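 also: intracellular cAMP measured with PDE inhibitor Ro 20-1724 present during compound exposure; potency is read from the fitted curve at half-maximal effect; % is scaled to controls: 0 for no effect and ±100 for the full control effect; nearly all actives have a fitted effect of over 65% in size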
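Measurement of cellular cAMP by homogeneous time-resolved fluorescence following a 30 min compound exposure at 37C. The PDE inhibitor […] was present throughout; the assay buffer was DPBS with 0.05% BSA and 0.005% Tween 20.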
Tb PFK block = qHTS Assay to Find Inhibitors of T. brucei phosphofructokinase | 330,000 compounds, 0.17% hits | Potency, µM (highest dose often 57.5 µM), without a hit: at the top dose activity, negative = inhibition, hits mostly inhibitors | T. brucei PFK, ADP-Glo luminescence | ATP-dependent 6-phosphofructokinase (Trypanosoma brucei brucei), O15648 | AID 485367, 2010;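 also: potency is read from the fitted curve at half-maximal effect; 0% = uninhibited 1x PFK enzyme wells and -100% = no-enzyme wells; nearly all actives have a fitted effect of over 60% in size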
Target sequence (O15648 whole entry, looked up): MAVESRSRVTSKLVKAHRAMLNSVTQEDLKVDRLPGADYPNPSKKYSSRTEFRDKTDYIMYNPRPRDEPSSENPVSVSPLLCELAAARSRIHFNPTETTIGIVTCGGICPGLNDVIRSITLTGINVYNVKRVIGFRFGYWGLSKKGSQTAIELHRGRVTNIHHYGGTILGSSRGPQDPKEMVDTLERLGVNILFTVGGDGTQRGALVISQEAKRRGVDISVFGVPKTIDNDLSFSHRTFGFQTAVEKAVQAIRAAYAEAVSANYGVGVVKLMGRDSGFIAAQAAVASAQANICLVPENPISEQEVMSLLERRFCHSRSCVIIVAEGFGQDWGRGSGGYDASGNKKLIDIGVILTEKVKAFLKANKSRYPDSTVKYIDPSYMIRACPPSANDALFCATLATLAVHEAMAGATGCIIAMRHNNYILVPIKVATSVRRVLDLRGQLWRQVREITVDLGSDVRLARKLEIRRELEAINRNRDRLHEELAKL
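PFK 1.25 nM, F6P 0.5 mM, ATP 0.1 mM, 0.1 M TEA pH 8.0, 5 mM MgCl2, 0.01% Tween20, 0.1% BSA; 45 min RT. ADP-Glo readout. qHTS titration up to 57 uM; curves fitted, compounds curve-classed.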
RXFP1 ag = qHTS Assay for Agonists of the Relaxin Receptor RXFP1; Potency, µM (top dose mostly 57.5 µM), inactives show at the top dose activation, actives largely listed as activators; Relaxin receptor 1 (Homo sapiens), Q9HBX9; HEK293T-RXFP1 cAMP TR-FRET, 30 min; response scale: percent of porcine relaxin response, buffer zero; 370,000 compounds, 0.3% hits; also: potency is read from the fitted curve at half-maximal effect; % is scaled to controls: 0 for no effect and ±100 for the full control effect; nearly all actives have a fitted effect of over 60% in size
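HEK293T cells stably expressing RXFP1 were pretreated with the PDE4 inhibitor Ro 20174, exposed to compounds for 30 min at 37C, lysed, and cAMP was read by TR-FRET. Data normalized to buffer (basal) and 29 nM porcine relaxin (100%).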
gsp agonist = qHTS for Agonist of gsp, the Etiologic Mutation Responsible for Fibrous Dysplasia/McCune-Albright Syndrome: qHTS; AID 624287, 2012; Potency, µM (top dose mostly 76.9 µM), inactives show at the highest dose activation (cAMP increase), hits mostly activators; gsp mutant cells, cAMP HTRF, 30 min; 340,000 compounds, 0.13% hits; active = well fitted activation curve with a large enough effect; inconclusive = small, poorly fitted or top-dose-only effect, or another doubt; inactive = no such curve, though single readings can be large or run the other way; cell line not stated here;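 also: phosphodiesterase inhibitor Ro 20-1724 added with compounds to block cAMP breakdown; potency is read from the fitted curve at half-maximal effect; nearly all actives have a fitted effect of over 60% in size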
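Cells stably selected in G418 were plated at 2000/well, grown 16-24 hr, then given compounds in DMSO with the PDE inhibitor […] (300 uM solution added) for 30 min at 37C; cAMP was read by HTRF.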
RXFP1 antag = qHTS Assay for Antagonists of the Relaxin Receptor RXFP1; Relaxin receptor 1 (Homo sapiens), Q9HBX9; HEK293-RXFP1, relaxin-stimulated cAMP HTRF, 30 min; active compounds read low; activity change, negative = inhibition, % at 57.5 µM; 350,000 compounds, 0.59% hits;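 active = activity change of -60% or lower, but not beyond a set lower limit; inconclusive = change between -60% and -40%, or beyond the set limit; inactive = change above -40%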; also: % is scaled to controls: 0 for no effect and ±100 for the full control effect
* = called active by the depositor; ? = inconclusive; nt = not tested or not shown; [ ] = dose if it differs, or a comment. Hits are enriched below; roughly 1.1% of the tested compounds scored in any of these assays. Unless noted, calls follow the shape of the dose curve; as a rule, active = well fitted curve in the direction sought with a large enough effect; inconclusive = small, poorly fitted or top-dose-only effect, or another doubt; inactive = no such curve, though single readings can be large; an effect the other way counts as inactive or inconclusive.

SMILES | p53 reactivator | gsp antagonist | Tb PFK block | RXFP1 ag | gsp agonist | RXFP1 antag
CCN(CC)CCN(C(=O)c1ccc([N+](=O)[O-])cc1)c1nc2c(OC)cccc2s1 | 4% | 3% | -5% | 7% | 13µM* | 0
CCCCCNC(=O)c1ccc2c(=O)n(CCCOCC)c(=S)[nH]c2c1 | -3% | 8% | -1% | ? | ? | -5
COc1ccc(C(=O)Nc2ccc(Nc3ccccc3)cc2)cc1[N+](=O)[O-] | nt | 28µM* | 0% | -1% | -11% | 3
O=C(CSc1ncnc2c1oc1ccccc12)c1cccs1 | 20% | -2% | 0% | 22µM* | ? | 1
COCCn1c(C)cc(C(=O)COC(=O)c2[nH]c(C)c(C(C)=O)c2C)c1C | -1% | ? | 1% | 1% | 1% | -6
O=C1C=C(N2CCCCCC2)C2(CCCCC2)O1 | -2% | -4% | 0% | -1% | 8% | -61*
O=C(Cc1sc(-c2ccccc2)nc1-c1ccccc1)Nc1ccccc1 | -5% | -8% | 0% | -1% | -3% | -15
Cc1c(C)c2c(c(C)c1O)CCC(C)(COc1ccc(CC3SC(=O)NC3=O)cc1)O2 (stereo unspecified) | nt | nt | nt | nt | nt | -75*
Cc1cccc(-n2c(-c3ccco3)n[nH]c2=S)c1 | 1% | 15% | -3% | 30% | 6.3µM* | 9
O=C(NC1CCCCCC1)c1cc(S(=O)(=O)N2CCOCC2)ccc1F | 20% | 18% | -3% | 3% | ? | 6
CCCCCCCCC/C(=N\O)c1ccccn1 | 26% | 8% | 2% | -1% | 4%[15.4 µM] | -69*
N=c1oc2cc(O)ccc2cc1C(=O)Nc1ccc(Cl)cc1 | 31% | 40µM* | -11% | 4% | ? | 0
COCc1ccc(CN2CCCC(CO)(Cc3cccc(Cl)c3)C2)o1 (stereo unspecified) | 6% | 3% | 12% | -1% | -16% | -8
Cc1ccc(Cl)cc1N1CCN(C(=O)Cn2cnc3nc4c(cc3c2=O)CCCC4)CC1 | nt | nt | nt | 3% | nt | -68*
Cn1c(CCCOc2ccc(Cl)cc2Cl)nnc1SCC(=O)Nc1cccc(F)c1 | ? | -23% | -12% | 3% | -2%[15.4 µM] | -21
CCN(CC)S(=O)(=O)c1cc(NC(=O)CSc2nnc(-c3cccs3)o2)ccc1C | 4% | -8% | -3% | 0% | -25% | 26
CSCCC(NC(=O)c1ccccc1Cl)C(=O)NCCOc1ccccc1 (stereo unspecified) | 7% | 7% | 6% | 1% | -3%[15.4 µM] | 10
CCN(CC)CCCCN1c2ccccc2Sc2ccccc21 | -5% | 11% | -6% | -1% | ? | -63*
O=S(=O)(NCCC1=CCCCC1)c1ccc(Br)cc1 | -3% | -3% | 3% | -1% | -21% | -70*
O=C(Cn1cnc2onc(-c3ccc(F)cc3)c2c1=O)Nc1cccc(C(F)(F)F)c1 | nt | nt | nt | -1% | nt | nt
O=C(CSc1nnc2c(n1)[nH]c1ccc(S(=O)(=O)N3CCOCC3)cc12)Nc1ccc(F)c(F)c1 | 2% | ? | -1% | 5% | 24% | -19
CC1CCCN(CCCNC(=O)c2nn(C)c3c2CS(=O)(=O)c2ccccc2-3)C1 (stereo unspecified) | 2% | -17% | 0% | 4% | 16% | -84*
Cc1ccccc1OCc1nc2ccccc2c(=O)n1/N=C/c1cccc([N+](=O)[O-])c1 | 3% | 4% | -2% | -1% | -48% | 12
